# Test results published in PubChem BioAssay (EPA / NIEHS).
# The source made the active and inactive calls. Rule for the calls: active = hit-call score of the fitted dose curve at least 0.9, where 1 is the maximum; inactive = score below 0.9.
# What was measured:
# Details in all cases: mRNA level, 48 h; actives raise or lower the signal
# [1] = read-out: Cytochrome P450 2C19 (Homo sapiens) (UniProt P33261); experiment: LTEA_HepaRG_CYP2C19: Life Technologies and Expression Analysis (LTEA) Assay for CYP2C19 using HepaRG (AID 2283482)
# How it was run: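 CYP2C19 transcript levels by qRT-PCR, normalized to three housekeeping genes, in HepaRG cells after 48 h chemical exposure. Eight-point half-log series topping at 100 uM, 0.5% DMSO vehicle. Increases and decreases both fitted against DMSO.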
# [2] = read-out: CYP2C8 (gene 1558); experiment: LTEA_HepaRG_CYP2C8: Life Technologies and Expression Analysis (LTEA) Assay for CYP2C8 using HepaRG (AID 2283483)
# How it was run: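 CYP2C8 mRNA induction or loss, by qRT-PCR normalized to ACTB/GAPDH/POLR2A, is read in HepaRG cells after 48 h treatment. Concentrations run from 100 uM down in half-log dilutions, with 0.5% DMSO as vehicle and baseline.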
# [3] = read-out: CYP2C9 (gene 1559); experiment: LTEA_HepaRG_CYP2C9: Life Technologies and Expression Analysis (LTEA) Assay for CYP2C9 using HepaRG (AID 2283484)
# How it was run: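 Cells plated 48 h, switched to serum-free induction medium, then treated in duplicate for 48 h at eight concentrations (max 100 uM, 0.5% DMSO). RNA then analysed by qRT-PCR for CYP2C9; curves fitted in both directions relative to DMSO.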
# [4] = read-out: CYP2E1 (gene 1571); experiment: LTEA_HepaRG_CYP2E1: Life Technologies and Expression Analysis (LTEA) Assay for CYP2E1 using HepaRG (AID 2283485)
# How it was run: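 HepaRG cells, plated 48 h, then exposed 48 h in serum-free induction medium to eight half-log concentrations from 100 uM in 0.5% DMSO, duplicate. CYP2E1 mRNA by qRT-PCR, normalized to ACTB/GAPDH/POLR2A; bidirectional fit versus DMSO.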
# [5] = read-out: CYP4A11 (gene 1579); experiment: LTEA_HepaRG_CYP4A11: Life Technologies and Expression Analysis (LTEA) Assay for CYP4A11 using HepaRG (AID 2283486)
# How it was run: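 Readout is CYP4A11 transcript level by qRT-PCR, normalized to three housekeeping genes and fitted bidirectionally against 0.5% DMSO. Human HepaRG cells were treated 48 h, in duplicate, with an 8-point half-log series topping at 100 uM.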
# [6] = read-out: Cytochrome P450 3A4 (Homo sapiens) (UniProt P08684); experiment: LTEA_HepaRG_CYP3A4: Life Technologies and Expression Analysis (LTEA) Assay for CYP3A4 using HepaRG (AID 2283487)
# How it was run: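 CYP3A4 transcript measured by TaqMan qRT-PCR and normalized to three housekeeping genes after 48 h chemical exposure of human HepaRG cells. Top concentration 100 uM, half-log steps, 0.5% DMSO vehicle; gain or loss fitted against DMSO baseline.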
# [7] = read-out: DNA damage-inducible transcript 3 (DDIT3), DDIT3 (gene 1649); experiment: LTEA_HepaRG_DDIT3: Life Technologies and Expression Analysis (LTEA) Assay for DNA damage-inducible transcript 3 (DDIT3) using HepaRG (AID 2283488)
# How it was run: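 HepaRG cells, 48 h after plating, exposed 48 h in serum-free induction medium to 8 half-log concentrations up to 100 uM in 0.5% DMSO, in duplicate. DDIT3 mRNA measured by TaqMan qRT-PCR, normalized to ACTB, GAPDH and POLR2A. Fitted bidirectionally against DMSO.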
# [8] = read-out: Pro-epidermal growth factor (Homo sapiens) (UniProt P01133); experiment: LTEA_HepaRG_EGF: Life Technologies and Expression Analysis (LTEA) Assay for Epidermal growth factor (EGF) using HepaRG (AID 2283489)
# How it was run: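 EGF transcript measured by Fluidigm TaqMan qRT-PCR with three housekeeping genes for normalization, 48 h after dosing HepaRG cultures in duplicate (top 100 uM, half-log steps, 0.5% DMSO vehicle). Gain or loss relative to DMSO fitted.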
# [9] = read-out: Early growth response protein 1 (EGR1) transcription factor, EGR1 (gene 1958); experiment: LTEA_HepaRG_EGR1: Life Technologies and Expression Analysis (LTEA) Assay for Early growth response protein 1 (EGR1) transcription factor using HepaRG (AID 2283490)
# How it was run: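 Read-out is EGR1 mRNA level by qRT-PCR, normalized to three housekeeping genes and analysed for gain or loss of signal against 0.5% DMSO. Source cells: human HepaRG, treated 48 h at up to 100 uM in half-log dilutions.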
# [10] = read-out: Ezrin (EZR), EZR (gene 7430); experiment: LTEA_HepaRG_EZR: Life Technologies and Expression Analysis (LTEA) Assay for Ezrin (EZR) using HepaRG (AID 2283491)
# How it was run: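 HepaRG, 48 h chemical exposure, 8-pt half-log series from 100 uM, 0.5% DMSO vehicle, duplicates. Read-out: EZR mRNA by TaqMan qRT-PCR (Fluidigm array), housekeeping-normalized; bidirectional curve fit vs DMSO baseline.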
# Sequence of Cytochrome P450 2C19 (Homo sapiens) (P33261 whole entry, looked up): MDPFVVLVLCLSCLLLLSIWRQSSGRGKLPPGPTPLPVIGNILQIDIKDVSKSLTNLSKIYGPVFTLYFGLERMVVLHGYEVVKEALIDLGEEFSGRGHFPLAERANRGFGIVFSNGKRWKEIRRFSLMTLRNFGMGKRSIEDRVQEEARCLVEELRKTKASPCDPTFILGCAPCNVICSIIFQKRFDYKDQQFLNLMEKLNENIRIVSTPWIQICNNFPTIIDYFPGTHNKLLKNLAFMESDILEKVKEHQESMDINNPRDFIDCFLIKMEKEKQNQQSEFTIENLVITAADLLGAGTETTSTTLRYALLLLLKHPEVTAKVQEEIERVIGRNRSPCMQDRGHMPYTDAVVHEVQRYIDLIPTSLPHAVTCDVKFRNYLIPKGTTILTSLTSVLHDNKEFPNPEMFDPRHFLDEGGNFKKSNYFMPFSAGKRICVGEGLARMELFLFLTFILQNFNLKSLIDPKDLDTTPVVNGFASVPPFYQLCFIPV
# Sequence of Cytochrome P450 3A4 (Homo sapiens) (P08684 whole entry, looked up): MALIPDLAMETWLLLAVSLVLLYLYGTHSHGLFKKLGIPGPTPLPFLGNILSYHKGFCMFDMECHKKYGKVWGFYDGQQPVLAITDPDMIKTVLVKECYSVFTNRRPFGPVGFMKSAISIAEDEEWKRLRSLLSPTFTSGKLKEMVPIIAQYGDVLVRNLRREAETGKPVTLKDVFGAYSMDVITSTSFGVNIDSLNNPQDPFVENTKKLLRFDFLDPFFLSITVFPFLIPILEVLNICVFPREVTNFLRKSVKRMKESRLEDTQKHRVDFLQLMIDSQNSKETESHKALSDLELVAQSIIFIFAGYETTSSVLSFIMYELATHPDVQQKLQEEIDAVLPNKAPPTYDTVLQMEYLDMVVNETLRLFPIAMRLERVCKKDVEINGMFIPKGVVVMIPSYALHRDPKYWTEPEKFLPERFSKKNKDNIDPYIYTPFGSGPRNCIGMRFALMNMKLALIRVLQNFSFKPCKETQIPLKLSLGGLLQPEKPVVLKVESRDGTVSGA
smiles,measurement,setting,value
O=C(OCCCCCCOC(=O)c1ccccc1)c1ccccc1,outcome,[1],inactive
same,outcome,[2],inactive
same,outcome,[3],inactive
same,outcome,[4],inactive
same,outcome,[5],inactive
same,outcome,[6],inactive
same,outcome,[7],inactive
same,outcome,[8],inactive
same,outcome,[9],inactive
same,outcome,[10],inactive
CC1(C)NC(=O)N(c2ccc([N+](=O)[O-])c(C(F)(F)F)c2)C1=O,AC50,[1],12.4 µM (active)
same,AC50,[2],85.5 µM (active)
same,AC50,[3],83.6 µM (active)
same,AC50,[4],63.2 µM (active)
same,AC50,[5],69.3 µM (active)
same,AC50,[7],75.7 µM (active)
same,outcome,[8],inactive
same,outcome,[9],inactive
same,AC50,[10],93 µM (active)
Cc1ncc(CO)c(CO)c1O,outcome,[1],inactive
same,outcome,[2],inactive
same,outcome,[3],inactive
same,outcome,[4],inactive
same,outcome,[5],inactive
same,outcome,[6],inactive
same,outcome,[7],inactive
same,outcome,[8],inactive
same,outcome,[9],inactive
same,outcome,[10],inactive
CCCCCCCCOC(=O)c1cc(O)c(O)c(O)c1,outcome,[1],inactive
same,outcome,[2],inactive
same,outcome,[3],inactive
same,outcome,[4],inactive
same,outcome,[5],inactive
same,outcome,[6],inactive
same,outcome,[7],inactive
same,outcome,[8],inactive
same,outcome,[9],inactive
same,outcome,[10],inactive
O=C(O)c1ccccc1-n1cc(C(=O)O)c(=O)c2cc(Nc3c(F)cc(F)cc3Cl)c(Cl)cc21,AC50,[1],5.7 µM (active)
same,AC50,[2],7.91 µM (active)
same,AC50,[4],25.5 µM (active)
same,outcome,[5],inactive
same,AC50,[6],3.09 µM (active)
same,outcome,[7],inactive
same,outcome,[8],inactive
same,outcome,[9],inactive
same,outcome,[10],inactive
O=C(O)Cn1c(=O)n(Cc2ccc(Br)cc2F)c(=O)c2ccc(Cl)cc21,AC50,[1],13 µM (active)
same,AC50,[2],17 µM (active)
same,outcome,[3],inactive
same,AC50,[4],25.8 µM (active)
same,outcome,[5],inactive
same,outcome,[7],inactive
same,outcome,[8],inactive
same,outcome,[9],inactive
same,outcome,[10],inactive
CCN(CC)C(=O)c1cc(S(=O)(=O)Cc2ccccc2)c(N2CCC(c3ccccc3)CC2)cc1N(CC)CCN(C)C,AC50,[1],4.25 µM (active)
same,AC50,[2],4.92 µM (active)
same,AC50,[3],5.05 µM (active)
same,AC50,[4],26 µM (active)
same,AC50,[5],30.5 µM (active)
same,AC50,[6],34.7 µM (active)
same,AC50,[7],22.9 µM (active)
same,outcome,[8],inactive
same,AC50,[9],28.8 µM (active)
same,outcome,[10],inactive
CC(C)(C)c1cc(/C=C2\SC(N)=NC2=O)cc(C(C)(C)C)c1O,AC50,[1],26.3 µM (active)
same,outcome,[2],inactive
same,AC50,[3],12.2 µM (active)
same,AC50,[4],83.2 µM (active)
same,AC50,[5],29.1 µM (active)
same,AC50,[6],90.9 µM (active)
same,AC50,[7],22.8 µM (active)
same,outcome,[8],inactive
same,AC50,[9],50 µM (active)
same,outcome,[10],inactive
C[C@]12CC[C@@H]3c4ccc(O)cc4CC[C@H]3[C@@H]1CC[C@H]2O,AC50,[1],3.77 µM (active)
same,AC50,[2],1.46 µM (active)
same,outcome,[3],inactive
same,AC50,[4],88.4 µM (active)
same,AC50,[5],78.2 µM (active)
same,outcome,[6],inactive
same,outcome,[7],inactive
same,outcome,[8],inactive
same,outcome,[9],inactive
same,outcome,[10],inactive
O=C1CCC(C2CCCCC2)CC1,outcome,[1],inactive
same,outcome,[2],inactive
same,outcome,[4],inactive
same,outcome,[5],inactive
same,AC50,[6],32.5 µM (active)
same,outcome,[7],inactive
same,outcome,[8],inactive
same,outcome,[9],inactive
same,outcome,[10],inactive
CCCCOC(=O)c1ccc(O)cc1,outcome,[1],inactive
same,outcome,[2],inactive
same,outcome,[3],inactive
same,outcome,[4],inactive
same,outcome,[5],inactive
same,outcome,[6],inactive
same,outcome,[7],inactive
same,outcome,[8],inactive
same,outcome,[10],inactive
CCCOC(=O)c1cc(O)c(O)c(O)c1,AC50,[1],0.793 µM (active)
same,outcome,[2],inactive
same,AC50,[4],21.6 µM (active)
same,AC50,[5],6.67 µM (active)
same,AC50,[6],1.14 µM (active)
same,outcome,[7],inactive
same,outcome,[8],inactive
same,outcome,[9],inactive
Cc1cc(F)ccc1-c1cc(N2CC[C@@H](O)[C@H]2CO)ncc1N(C)C(=O)C(C)(C)c1cc(C(F)(F)F)cc(C(F)(F)F)c1,AC50,[1],23.7 µM (active)
same,AC50,[2],21.4 µM (active)
same,outcome,[3],inactive
same,AC50,[4],10.3 µM (active)
same,AC50,[5],15.7 µM (active)
same,AC50,[6],0.588 µM (active)
same,AC50,[7],71.1 µM (active)
same,AC50,[8],5.44 µM (active)
same,AC50,[9],61.2 µM (active)
same,AC50,[10],20.8 µM (active)
Cc1occc1C(=O)Nc1ccc(C(=O)N2CCC(F)(F)/C(=C\C(=O)N3CCC(N4CCCCC4)CC3)c3ccccc32)cc1,AC50,[1],43.7 µM (active)
same,AC50,[2],56.5 µM (active)
same,AC50,[4],31.2 µM (active)
same,AC50,[5],49 µM (active)
same,outcome,[6],inactive
same,AC50,[7],42.3 µM (active)
same,outcome,[8],inactive
same,outcome,[9],inactive
same,outcome,[10],inactive
CCCCCCCCN(C)CCCCCCCC,outcome,[1],inactive
same,outcome,[2],inactive
same,outcome,[3],inactive
same,outcome,[4],inactive
same,outcome,[5],inactive
same,outcome,[6],inactive
same,outcome,[7],inactive
same,outcome,[8],inactive
same,outcome,[9],inactive
same,outcome,[10],inactive
CC[C@@H]1C[C@H](N(Cc2cc(C(F)(F)F)cc(C(F)(F)F)c2)C(C)=O)c2cc(C(F)(F)F)ccc2N1C(=O)OC(C)C,AC50,[1],0.507 µM (active)
same,AC50,[2],0.814 µM (active)
same,outcome,[3],inactive
same,AC50,[4],3.17 µM (active)
same,AC50,[5],15.6 µM (active)
same,AC50,[6],0.29 µM (active)
same,outcome,[7],inactive
same,outcome,[8],inactive
same,outcome,[9],inactive
same,outcome,[10],inactive
CCCCCCCCOc1ccc(C(=O)c2ccccc2)c(O)c1,outcome,[1],inactive
same,outcome,[2],inactive
same,outcome,[3],inactive
same,outcome,[4],inactive
same,outcome,[5],inactive
same,outcome,[6],inactive
same,outcome,[7],inactive
same,outcome,[8],inactive
same,outcome,[9],inactive
same,outcome,[10],inactive
CCCCCCCCCCCO,outcome,[1],inactive
same,outcome,[2],inactive
same,outcome,[3],inactive
same,outcome,[4],inactive
same,outcome,[5],inactive
same,outcome,[6],inactive
same,outcome,[7],inactive
same,outcome,[8],inactive
same,outcome,[9],inactive
same,outcome,[10],inactive
